Test results published in PubChem BioAssay AID893 (National Center for Advancing Translational Sciences (NCATS), 2007).
About 5,700 (7.6%) of roughly 75,000 compounds were called active. Where a call stands in place of a potency, no number is given. Another 7% or so got no clear call; they are omitted. Calls come from the whole dose curve; as a rule, active = well fitted inhibition curve with a large enough effect; inconclusive = small, poorly fitted or top-dose-only effect; inactive = no such curve, though single readings can be large or run the other way. This excerpt belongs to a sample that is enriched for actives.

What follows are compounds tested against 3-hydroxyacyl-CoA dehydrogenase type-2 (Homo sapiens) (UniProt Q99714) (assay: qHTS Assay for Inhibitors of HSD17B4, hydroxysteroid (17-beta) dehydrogenase 4). Conditions: recombinant HSD17B10, NADH fluorescence kinetic; series mostly up to 57.1 µM.
In short: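 His-tagged E. coli-expressed HADH2 at 20 nM in 100 mM Tris-HCl pH 9.0 with 0.01 % Tween-20, preincubated 15 min with compound at room temperature. Reaction with 1 mM NAD+ and 90 uM beta-hydroxybutyryl coenzyme A; NADH fluorescence (360/450 nm) read kinetically over 4 min, last minus first point.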
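Note: the protocol describes HADH2 (HSD17B10) and not the HSD17B4 of the title; nearly all actives have a fitted effect of over 70% in size.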
Potency is the fitted concentration of half-maximal effect.

Structure (SMILES)	activity change, negative = inhibition	Potency
Cc1ccccc1CN1CCN(CC(=O)NCc2ccccn2)C1=O		inactive
COc1ccc(-c2cc(C(F)(F)F)n3nc(C(=O)N4CCOCC4)c(Cl)c3n2)cc1		inactive
CCCCC(=O)Nc1ccc2c(c1)OCCO2		inactive
C[C@H]1O[C@@H](CC(=O)O)Cc2c1c(O)c1c(O)cc(-c3cc(=O)c4c(=O)c5c(c(=O)c=4c3=O)C[C@H](CC(=O)O)O[C@@H]5C)c(O)c1c2O		3.98 µM (active)
Cn1c(=NC(=O)CSCC(=O)N2CCCCC2)sc2ccccc21		inactive
CC(C)C1N=C2c3ccccc3N=C(SCC(=O)c3ccc(O)c(O)c3)N2C1=O (stereo not drawn)		inactive
OC(CCl)CCl		inactive
COc1ccc2c3c(c(=O)oc2c1OCC(=O)C(C)(C)C)CCCC3		25.1 µM (active)
CNc1nc(-c2ccccc2OC)nc2ccccc12		inactive
CCOC(=O)Cc1csc(NC(=O)Nc2ccccc2)n1		inactive
Cc1ccc(C(=O)N2CCCCCC2)cc1Br		inactive
CCOc1ccc2nc(SC(CC)C(=O)Nc3cc(C)on3)sc2c1 (stereo not drawn)		inactive
COc1ccc(OC)c2[nH]c(=O)c(CCNC(=O)C(C)(C)C)cc12		inactive
Cc1cc(C)cc(N(CC(=O)Nc2c(C)n(C)n(-c3ccccc3)c2=O)S(C)(=O)=O)c1		inactive
C#CCCCCCCCCCCCCCCCC(=O)O		15.8 µM (active)
O=C(CC1OC(=O)c2ccccc21)NC1CCCCC1 (stereo not drawn)		inactive
CCC1=C(OC(=O)N(CC)CC)N2C(=O)OC(=NCC3CC3)[C@]2(C)[C@H]2C1=CC[C@H]1C(=O)N(CC(=O)OC)C(=O)[C@H]12		inactive
c1cc(-n2cnnn2)ccc1NC1=NCCC1		inactive
CCNC(=O)N1CCNC(=O)C1CC(=O)Nc1ccc(C(=O)OCC)cc1 (stereo not drawn)		inactive
O=C(NCc1ccc(Cl)cc1)c1cc2c(nc3sccn32)s1		20 µM (active)
COc1ccc(CC(=O)Nc2ccc(-c3nnc(-c4ccc(C)cc4)o3)cc2)cc1		2.51 µM (active)
CC1CCN(Cc2nc3c(c(=O)n(C)c(=O)n3C)n2CCc2ccccc2)CC1		inactive
Cc1ccc(Br)cc1		inactive

Structure (SMILES)	activity change, negative = inhibition	Potency
COC(=O)c1ccc(C(NC(=O)OCc2ccccc2)/C(C)=C/[C@@H](C)C(=O)NCc2cc(C)on2)cc1 (stereo partly drawn)		inactive
CCOC(=O)c1c(C)[nH]c(C(=O)COc2ccc3c(c2)OCO3)c1C		inactive
CSc1nnc(-c2ccncc2)n1CCCN1CCCC1=O		inactive
COc1ccc2[nH]cc(CCNc3nc(-c4cccc(NS(C)(=O)=O)c4)nc4ccccc34)c2c1		inactive
Fc1ccc(-c2nnc3sc(-c4ccc5c(c4)OCO5)nn23)cc1		inactive
COc1ccc(Cl)cc1NC(=O)c1oc(C)nc1C		inactive
O=C1CC(c2ccccc2)C(=O)N1c1cccc(O)c1 (stereo not drawn)		inactive
O=C(Cn1nc(Cc2cccnc2)c2ccccc2c1=O)NCC1CCCO1 (stereo not drawn)		inactive
CCN1CCCC1CNC(=O)Cn1cnc2ccc(S(=O)(=O)N3CCC(C)CC3)cc2c1=O (stereo not drawn)		inactive
Cc1ccc(NC(=O)CCN2CCc3ccccc3C2)cc1		inactive
O=C(NC1CCCCC1)C1CCCN(S(=O)(=O)c2cccs2)C1 (stereo not drawn)		inactive
O=C(O)c1ccc(COc2c(F)c(F)cc(F)c2F)o1		inactive
O=C(c1cccc(S(=O)(=O)N2CCOCC2)c1)N1CCOCC1		inactive
COc1cccc(-c2nc(Nc3ccncc3)c3ccccc3n2)c1		inactive
Cc1ccc(Cn2ccc(NC(=O)c3cc(C(C)C)on3)n2)cc1		inactive
FC(F)(F)c1cc(-c2cccs2)nc(NCc2ccco2)n1		31.6 µM (active)
Cc1oc2nc(SCC(=O)NCc3cccnc3)nc(N)c2c1C		inactive
Cc1cc(NC(=O)COC(=O)c2ccc(F)c(S(=O)(=O)N3CCOCC3)c2)no1		inactive
C[C@@H](N)[C@@H](C)Cc1ccccc1	4.93% [at 11.4 µM] (inactive)	
CCOC(=O)c1c(NC(=O)c2cccs2)sc(C)c1C		inactive
CCc1c(C)sc(NC(=O)c2ccc(Br)o2)c1C(=O)OC		31.6 µM (active)
CC1CCCCC1NC(=O)CCS(=O)(=O)c1cccc2nonc12 (stereo not drawn)		inactive
CC1(C)OC(C(O)(c2ccccc2)c2ccccc2)C(C(O)(c2ccccc2)c2ccccc2)O1 (stereo not drawn)	1.95% [at 11.4 µM] (inactive)	

Structure (SMILES)	activity change, negative = inhibition	Potency
O=c1[nH][nH]c(=O)c2cc(N3CCCC3)ccc12		31.6 µM (active)
CSc1ccc(-c2c(C#N)c(N)nc3c2c(C)nn3-c2ccccc2)cc1		31.6 µM (active)
CCCOC(=O)Nc1sc2c(c1C(=O)OCC)CCC2		inactive
Cc1ccc(C)n1C(Cc1ccccc1)C(=O)O (stereo not drawn)		10 µM (active)
CC(C)OCCCNc1ncnc2c1[nH]c1ccc(F)cc12		25.1 µM (active)
C[C@@H](C(=O)Nc1ccc2ccccc2c1)[C@@H]1C[C@@]1(C)[C@@H](NC(=O)c1cccnc1)c1ccccc1		inactive
CC(=O)Nn1cc2c(=O)n(C)c(=O)n(C)c2c1		inactive
Cc1cc(C)cc(N(C(C)C(=O)Nc2c(C)n(C)n(-c3ccccc3)c2=O)S(C)(=O)=O)c1 (stereo not drawn)		inactive
COc1cccc(C2/C(=C(/O)c3ccncc3)C(=O)C(=O)N2CCCN(C)C)c1 (stereo not drawn)		inactive
Cc1nc2nc(COc3ccccc3)[nH]n2c(=O)c1Cc1ccccc1		inactive
CN1CCN(Cc2c(O)ccc3c2oc(=O)c2ccccc23)CC1		inactive
COc1cc(OC)c(NC(=O)c2ccc(Br)o2)cc1Cl		inactive
COC(=O)CSc1nc(C2CC2)nc2ccccc12		inactive
O=C(Cn1ccc(=O)[nH]c1=O)Nc1ccc(C(=O)O)c(O)c1	-0.357% [at 11.4 µM] (inactive)	
O=C(Cn1c(=O)sc2ccccc21)Nc1nc2c(s1)CCCC2		inactive
c1ccc(-c2cc(-c3nnc4sc(-c5ccccn5)nn34)[nH]n2)cc1		31.6 µM (active)
O=C(CSc1nc2ccccc2o1)N1CCN(c2ccc(Cl)cc2)CC1		inactive
CC1OC2C(OC1C)N(S(C)(=O)=O)CCN2S(C)(=O)=O (stereo not drawn)		inactive
C/C(=C\C(=O)c1cccnc1)Nc1ccc(C)c(C)c1		inactive
CN(CCc1ccccn1)S(=O)(=O)c1ccc2c3c(cccc13)C(=O)N2		31.6 µM (active)
CN1C(=O)c2ccccc2C(C(=O)NCCCN2CCCC2)C1c1c[nH]c2ccccc12 (stereo not drawn)		inactive
O=c1c2ccccc2oc2nc3n(c(=O)c12)CCCS3		25.1 µM (active)
N#Cc1cccc(CSc2nnc(CCCO)n2-c2ccccc2)c1		inactive

Structure (SMILES)	activity change, negative = inhibition	Potency
CN(C)CCSc1nc(N)c2c3c(sc2n1)COC(C)(C)C3		inactive
BrC1C(Br)C(Br)C(Br)C(Br)C1Br (stereo not drawn)		inactive
Cc1ccc(F)cc1NC(=O)c1ccc2c(c1)OCO2		inactive
CNc1cc(-c2c(C)noc2C)ncn1		inactive
Cc1noc(C)c1-c1nc(Nc2ccccc2)c2ccccc2n1		20 µM (active)
CCN1C(=O)CS/C1=N\c1nccs1		inactive
O=C(O)CCC(=O)N(Cc1cccs1)Cc1cccs1		inactive
CCOc1nc(-c2ccc(OC)cc2)ccc1-c1noc(-c2cc(OC)c(OC)c(OC)c2)n1		3.16 µM (active)
c1ccc(Nc2nc(-c3ccncc3)cs2)nc1		inactive
CC1CCCN(Cc2nc3c(c(=O)n(C)c(=O)n3C)n2CC(=O)c2ccccc2)C1 (stereo not drawn)		inactive
CC(C)(C)Nc1c(N)c(=O)oc2ccccc12		inactive
CCOC(=O)c1ccccc1NC(=O)CC1Nc2ccccc2NC1=O (stereo not drawn)		inactive
COc1cccc(NC(=O)Nc2nnc(N3CCCCC3C)s2)c1 (stereo not drawn)		inactive
CC1=C(C(=O)OCc2ccccc2)C(c2ccc(C(F)(F)F)cc2)NC(=O)N1CCCCCC(=O)O (stereo not drawn)		inactive
Cc1ccc(C(=O)OCC(=O)NCc2ccc3c(c2)OCO3)s1		inactive
CC1(C)C(=O)C2(CCCCC2)C(=O)OC1c1cccs1 (stereo not drawn)		inactive
O=c1c2cc3c(=O)n(CC4CCCO4)c(=O)c3cc2c(=O)n1CC1CCCO1 (stereo not drawn)		inactive
CCCCCCCCCc1ccc(OCCOCCOCCOCCOCCOCCOCCOCCOCCO)cc1		inactive
Nc1ncn(C2OC(CO)C(O)C2O)c(=O)n1 (stereo not drawn)		inactive
Cc1cnc(CNc2nc(-c3cccnc3)nc3ccccc23)cn1		inactive
O=C(NC1CCN(Cc2ccccc2)CC1)c1ccccc1F		inactive
O=C(NCc1ccc2c(c1)OCO2)c1ccc2c(c1)C(=O)N(CC1CCCO1)C2=O (stereo not drawn)		inactive
O=C(OCCN1CCOCC1)C1(c2ccccc2)CCCCC1		inactive

Structure (SMILES)	activity change, negative = inhibition	Potency
COC(=O)c1ccc2c(=O)n(CC3CCCO3)c(=S)[nH]c2c1 (stereo not drawn)		inactive
N#Cc1cccc(-c2nc3cnc(N4CCNCC4)nc3n(C3CC3)c2=O)c1		3.98 µM (active)
O=C(Nc1nnc(CCc2ccccc2)s1)C1CCCO1 (stereo not drawn)		inactive
COc1ccc2[nH]c(=O)c(CN(Cc3nnnn3CCc3ccccc3)CC3CCCO3)cc2c1 (stereo not drawn)		25.1 µM (active)
CN1CCCc2cc(C#N)c(=O)[nH]c21		15.8 µM (active)
C[C@H]1CC[C@H](C(=O)O)N[C@@H]1c1ccc(C#Cc2ccccc2)cc1	-1.28% [at 11.4 µM] (inactive)	
C#CCC(C(=O)OC)(C(=O)OC)C(C[N+](=O)[O-])c1ccccc1 (stereo not drawn)	-8.6% [at 11.4 µM] (inactive)	
CCOC(=O)N/N=C1/C[C@@H](O)[C@@H](O)[C@@H]2[C@@H]3C(=O)N(CC)C(=O)[C@H]3CC[C@H]12	7.25% [at 11.4 µM] (inactive)	
CCOC(=O)CSc1nnc(CNC(=O)Cc2ccccc2)n1-c1ccccc1OC		inactive
CCCNC(=O)C1CC(=O)N(c2ccc(OCC(=O)Nc3cccc(C)c3C)cc2)C1 (stereo not drawn)		inactive
NC1(C(=O)OCc2ccccc2)CCCC1	-22.7% [at 11.4 µM] (inactive)	
CCOC(=O)N1CCC(NC(=O)c2ccc3nc(N4CCOCC4)sc3c2)CC1		inactive
Cc1ccc(Oc2nc3ccccc3n3c(C)nnc23)cc1		inactive
O=C(c1ccc2c(c1)OCCO2)C1CCN(S(=O)(=O)c2cccc(F)c2)CC1		inactive
C=CCSc1nc2ccccc2[nH]1		inactive
Cc1csc(NC(=O)NC2(C(F)(F)F)Oc3ccccc3O2)n1		25.1 µM (active)
CC1C(c2ccccc2)=[N+]([O-])C2(CCCC2)N1O (stereo not drawn)		inactive
CCCc1nc2c(C)cc(-c3nc4ccccc4n3C)cc2n1Cc1ccc(-c2ccccc2C(=O)O)cc1		31.6 µM (active)
Cc1cc(Nc2cccc(F)c2)n2ncnc2n1		inactive
COc1cc(C2C(C(=O)Nc3ccccc3OC)=C(C)Nc3ncnn32)ccc1O (stereo not drawn)		inactive
Cc1cccc(-c2cc(=O)c3cc(C)ccc3o2)c1		31.6 µM (active)
